PLCb3 inh: inhibitors of human phospholipase C beta3 | Purified PLC-beta3, fluorogenic substrate, fluorescence | AID 720704 | Q01970 | inhibition, % at 12.2 µM | actives 0.18% (n = 370,000); in the data active = inhibition above about 11%;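 note: 0% = median of compound wells on plate and 100% = full blocker control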
DAGLB inhibitor: diacylglycerol lipase beta (human) inhibition; HEK293T DAGLB membrane lysate, EnzChek fluorogenic substrate; actives 0.059% (n = 340,000); inhibition, % at 5.17 µM; AID 504411; Q8NCG7; in the data active = inhibition above about 34%;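 note: 0% = enzyme with vehicle and 100% = wells lacking enzyme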
Target sequence (Q8NCG7 whole entry, looked up): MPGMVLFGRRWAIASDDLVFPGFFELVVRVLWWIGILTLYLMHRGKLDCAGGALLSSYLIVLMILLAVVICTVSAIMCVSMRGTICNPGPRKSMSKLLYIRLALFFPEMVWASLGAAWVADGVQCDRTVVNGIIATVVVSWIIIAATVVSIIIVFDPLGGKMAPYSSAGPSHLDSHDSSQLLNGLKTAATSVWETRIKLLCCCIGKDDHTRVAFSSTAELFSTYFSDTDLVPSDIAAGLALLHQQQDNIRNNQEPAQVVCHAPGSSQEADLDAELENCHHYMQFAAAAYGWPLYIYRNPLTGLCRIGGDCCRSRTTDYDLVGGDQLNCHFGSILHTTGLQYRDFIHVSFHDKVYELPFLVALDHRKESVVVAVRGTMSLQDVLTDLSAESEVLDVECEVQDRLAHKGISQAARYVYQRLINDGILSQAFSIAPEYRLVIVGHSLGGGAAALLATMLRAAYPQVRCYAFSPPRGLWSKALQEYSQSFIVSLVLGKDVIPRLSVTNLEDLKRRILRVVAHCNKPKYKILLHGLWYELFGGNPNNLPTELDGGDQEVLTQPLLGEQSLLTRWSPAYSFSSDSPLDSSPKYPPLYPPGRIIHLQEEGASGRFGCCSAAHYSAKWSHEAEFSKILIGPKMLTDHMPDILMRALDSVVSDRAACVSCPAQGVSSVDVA
PLC-gamma1 inh: blocks human PLC-gamma1 enzyme activity. actives 0.84% (n = 370,000). inhibition, % at 12.2 µM. P19174. purified PLC-gamma1, fluorogenic substrate, fluorescence
sPLA2-III inh: Inhibits HGIII-sPLA2 liposome hydrolysis, primary screen; Q9NZ20; QFRET BODIPY PC-A2 liposome hydrolysis, fluorescence; inhibition, % at 12.2 µM; actives 0.56% (n = 370,000); AID 743126;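 active = inhibition above mean plus 3 SD of compounds lying within the high and low control bounds, cut at about 19% in these data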;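 note: 0% = median of test compound wells and 100% = no enzyme DMSO wells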
PLCgamma1 ctr: counter-screen for PLC-beta3 inhibitors: inhibitors of human PLC-gamma1. purified PLC-gamma1, fluorogenic substrate, fluorescence. actives 3.1% (n = 3,300). shares compounds with PLC-gamma1 inh. inhibition, % at 12.3 µM
PLCbeta3 conf: human PLC-beta3 inhibition, confirmation. shares compounds with PLC-gamma1 inh. purified PLC-beta3, fluorogenic substrate fluorescence. inhibition, % at 12.3 µM. actives 1% (n = 3,300); in the data active = inhibition above about 11%
* marks the source's active call; other numbers are inactive results; . = no result given; ! = a repeat was not active. In the library only some 1.5% were active in any assay of this set; here they are far more common. Cut-off read from the data, not from the text of the source, unless noted: active = inhibition above about 9.5%; inactive = the rest.

SMILES | PLCb3 inh | DAGLB inhibitor | PLC-gamma1 inh | sPLA2-III inh | PLCgamma1 ctr | PLCbeta3 conf
Fc1ccccc1-c1n[nH]c(=S)n1N=Cc1ccc(-c2ccccc2)cc1 | -1.4 | . | 2.7 | -6.3 | . | .
O=S(=O)(c1cccs1)N1CCC(CO)(Cc2ccc(Cl)cc2)CC1 | -0.1 | -2.9 | 10.0* | -16.8 | -1.0 | 0.0
COC(=O)Nc1cc([N+](=O)[O-])ccc1OC | 4.3 | 0.1 | 10.0* | 8.5 | 0.2 | 5.5
O=C(Cc1ccc(NC2=NC3CS(=O)(=O)CC3S2)cc1)NCc1ccc(Cl)cc1 (stereo not drawn) | 1.4 | 2.0 | 11.4* | 4.3 | -2.0 | -1.2
CNCCCN1c2ccccc2CCc2ccccc21 | 2.9 | 2.6 | 10.2* | 2.0 | 5.2 | 0.4
COc1ccc(OC)c(S(=O)(=O)N2CCCC(C(=O)N3CCN(Cc4ccccc4)CC3)C2)c1 (stereo not drawn) | 0.6 | . | 4.3 | 6.3 | . | .
CC1CCCC(C)N1C(=O)COC(=O)c1ccc(O)cc1 (stereo not drawn) | -0.4 | -1.4 | 19.6* | 1.1 | -7.9 | -1.8
Cn1cc(C2(C)CCOc3ccccc32)c2ccccc21 (stereo not drawn) | -4.2 | . | -2.7 | 1.4 | . | .
CCN1CCN(CC(=O)NC2CCCC2)C(=O)C1=O | 6.8 | 0.7 | 13.1* | 13.8 | -4.1 | -4.0
CC(=O)N(C)c1ccc(N=Nc2ccc3ncccc3c2)cc1 | 9.6 | 10.4 | 11.9* | -5.4 | 6.5 | 6.2
O=C(NCc1ccccc1Cl)O[C@H]1CC[C@@]23CCCN2C(=O)CCC[C@H]3C1 | 1.8 | . | 2.8 | -3.2 | . | .
CC(C)COC(=O)Nc1ccc(C(=O)O)cc1 | 13.1* | 0.6 | 3.5 | 4.7 | 3.9 | 4.8
Cc1ccc(S(=O)(=O)N2CCCC2C(=O)NC2CCCCC2)cc1 (stereo not drawn) | 8.7 | 0.5 | 11.5* | 12.2 | -2.7 | -5.1
COc1cc(OC)c(C(=O)NNC(=S)NC2CCCCC2)cc1OC | -3.6 | 2.7 | -2.9 | 0.4 | . | .
CC(C)OC(=O)CSc1nnc(CNc2cccc(Cl)c2)n1C | 3.3 | 1.5 | 10.5* | 15.2 | -7.2 | -3.0
COC(=O)[C@]12C[C@H](CC(=O)NCC34CC5CC(CC(C5)C3)C4)C(=O)N(CCc3ccc(OC)c(OC)c3)C1=C[C@H](COCc1ccccc1)O[C@@H]2C | -0.7 | . | -1.7 | -20.5 | . | .
c1ccc(CSc2nnc(SCc3ccccn3)s2)nc1 | 14.4* | -0.4 | 11.1* | 8.4 | -4.5 | -2.6
O=c1c2cc(Br)ccc2nc2n1CCCCC2 | . | -1.2 | . | . | . | .
Cc1n[nH]c(C)c1S(=O)(=O)NCCc1c[nH]c2ccccc12 | -2.2 | . | -0.1 | -32.9 | . | .
CCCCOCCCNC(=O)C[C@H]1C[C@@]2(C(=O)OC)C(=C[C@H](C3CCCC3)O[C@@H]2C)N(CCc2ccc(OC)c(OC)c2)C1=O | 5.2 | . | 1.2 | -6.8 | . | .
CC(=O)C1(C(=O)NCc2ccccc2)CC(c2ccccn2)=NO1 (stereo not drawn) | -1.5 | . | -1.5 | 13.7 | . | .
COC(=O)C1CN(Cc2cn(CCC3OCCO3)nn2)CCS(=O)(=O)N1Cc1ccccc1 (stereo not drawn) | -3.9 | . | -2.6 | 4.6 | . | .
COc1ccc(C)cc1S(=O)(=O)N1CCCC(N2CCOCC2)C1 (stereo not drawn) | -6.1 | -0.5 | 3.6 | -4.9 | . | .
Cc1sc(NC(=O)CCC(=O)O)c(C#N)c1C | -5.6 | -3.6 | 10.7* | -1.7 | -7.1 | 0.9
COc1ccc(NC(=O)c2cc(-c3ccc(OC)c(OC)c3)on2)cc1OC | 10.2 | 2.4 | 10.0* | 8.2 | -154.7 | -194.2
SMILES | PLCb3 inh | DAGLB inhibitor | PLC-gamma1 inh | sPLA2-III inh | PLCgamma1 ctr | PLCbeta3 conf
Cc1nn(Cc2cccc(C(=O)NC34CC5CC(CC(C5)C3)C4)c2)c(C)c1Br | 0.6 | -6.6 | 2.6 | -9.3 | . | .
COc1ccc(C(C)NC(=S)NCc2ccc(F)cc2)cc1OC (stereo not drawn) | -6.7 | 0.9 | 17.4* | 16.2 | 3.1 | 3.4
O=C1c2ccccc2C(=O)N1Cc1nc2ccccc2c(=O)n1CCCn1ccnc1 | 7.2 | -2.6 | 11.6* | 1.9 | -9.8 | -1.2
CC(C)NC(=O)c1cc2c(C(F)(F)F)nn(C)c2s1 | 5.4 | -2.0 | 0.4 | 3.5 | . | .
O=[N+]([O-])c1cc(Br)c2c(c1)CCN2 | 12.6* | -5.7 | 3.2 | 5.3 | -6.4 | -1.3
CC(C)Oc1cccc(-c2n[nH]c(=S)n2N=Cc2ccc(OCc3ccccc3)cc2)c1 | -4.3 | . | -4.7 | -19.7 | . | .
O=c1c2oc3ccccc3c2[nH]c(=S)n1-c1ccccc1 | -3.4 | -1.7 | -1.4 | 16.8 | . | .
Cc1ccc(NC(=O)C[n+]2cc(-c3ccccc3)n3c2CCC3)cc1 | -4.8 | . | 0.1 | 7.6 | . | .
O=S(=O)(c1cccs1)N1CCN(c2ccc(Cl)cc2)CC1 | -3.4 | -2.9 | -1.7 | 7.5 | . | .
C[C@H](O)[C@@H]1CN2CCc3c([nH]c4c(-c5ccc6c(c5)OCO6)cccc34)[C@@H]2C[C@@H]1N(C)C(=O)c1ccco1 | -6.8 | . | -5.0 | -0.5 | . | .
COc1ccc(C(=O)Nc2nnc(C)s2)cc1S(=O)(=O)N1CCOCC1 | -8.0 | 0.6 | 11.9* | 16.6 | -8.1 | -3.5
COc1ccc(NC(=O)c2cccc3ccccc23)cc1 | -4.2 | -1.6 | 9.9* | -4.4 | -7.6 | -3.9
Cc1[nH]c(=O)c(C#N)c(C)c1CSc1ncccn1 | 6.2 | -2.0 | 12.3* | 12.9 | -5.8 | -0.1
CCOc1cccc(C(=O)Nc2ccc(NC(=O)c3ccccc3)c(C)c2)c1 | 14.7* | 3.1 | 6.6 | -1.0 | -2.7 | 14.3*
COc1ccc(OC)c(S(=O)(=O)N2CCCCC2C(=O)N2CCN(Cc3ccc(F)cc3)CC2)c1 (stereo not drawn) | 1.1 | . | -1.8 | -8.6 | . | .
Cc1ccccc1NC(=O)CN1CCN(c2nc(-c3ccccc3)cs2)CC1 | 2.8 | . | 0.0 | 0.2 | . | .
O=C(O)C1Nc2c(O)cccc2C2C=CCC12 (stereo not drawn) | 6.8 | 10.0 | 18.5* | 1.5 | -3.1 | -6.7
Oc1ccc(/C=N/NC(=S)Nc2cccnc2)c(O)c1O | -4.0 | 2.7 | 11.5* | -5.3 | -4.6 | -8.4
Cc1ccc2nc(/C(C#N)=C\c3ccc(Oc4ccc(C(F)(F)F)cc4[N+](=O)[O-])cc3)[nH]c2c1 | -28.6 | -4.5 | -21.4 | -2.0 | . | .
CCOc1ccc(NC(=O)CSc2nnc(-c3n[nH]c4c3CCC4)n2N)cc1 | 3.2 | . | 3.3 | -5.2 | . | .
CC1(C(=O)NS(=O)(=O)c2cccs2)CCN1C(=O)c1cccc(F)c1 (stereo not drawn) | 13.8* | . | -0.9 | 2.8 | -1.5 | -0.5
CCOC(=O)N1CCN(C(=O)C[C@H]2C[C@@]3(C(=O)OC)C(=C[C@H](C(C)C)O[C@@H]3C3CC3)N(Cc3ccco3)C2=O)CC1 | 2.2 | . | 0.4 | -3.9 | . | .
O=S1(=O)c2ccc(Br)cc2OC[C@H](Cc2ccccc2)N1Cc1cn(CCC2OCCCO2)nn1 | 4.8 | . | -0.3 | 6.5 | . | .
COc1cc(C(=O)Nc2cc(-c3nc4cc(C)ccc4o3)ccc2C)cc(OC)c1OC | -0.5 | 1.8 | 1.6 | -5.4 | . | .
CCOC(=O)c1ccc(NC(=O)CSc2nnc(-c3cc(-c4ccccc4)n[nH]3)n2N)cc1 | -0.2 | . | 1.2 | 4.8 | . | .
O=C(CS(=O)c1cccc(C(F)(F)F)c1)Nc1ccc(Cl)cc1Cl (stereo not drawn) | 3.2 | -2.4 | 16.6* | -22.9 | 13.3* | 3.6
COC(=O)[C@]12C[C@H](CC(=O)NCC3CCCCC3)C(=O)N(Cc3ccccc3)C1=C[C@H](C(C)C)O[C@@H]2C1CC1 | 12.4* | . | 5.1 | -5.8 | -0.6 | -0.8
S=C(Nc1ccccc1)Nc1nc2ccccc2n1CCOc1ccc(Cl)cc1 | -0.3 | -4.5 | 2.5 | 5.1 | . | .
